According to PubChem BioAssay (NCI):
About 83,000 compounds went through this panel and 20% of them were active in at least one assay; those are over-represented in the sample as a whole.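 The endpoint reported here, percent growth, reads 100 for growth as untreated, 0 for no net growth and -100 for all cells dead.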 Values without a mark were called inactive. Calls of active or inactive are those of the source. The calls were made as follows: active = growth percent below 10; inactive = the rest.

Tested on: HS 578T breast
Assay: NCI-60 one-dose screen, 48 h (100 = growth as untreated, 0 = no growth, -100 = all killed)
Conditions: 10 µM

Row | Compound | growth
1 | COc1cc2cc(C(=O)N3C[C@@H](CCl)c4c3cc(OC(=O)N3CCN(C)[C@@H]5CSSC[C@H]53)c3ccccc43)[nH]c2c(OC)c1OC | -36% (active)
2 | CC1=C(CCC=O)C2=C(C)C3(CC3)[C@@](C)(O)C(=O)C2=C1 | -8.94% (active)
3 | COC(=O)C[C@](O)(CCC(C)C)C(=O)O[C@@H]1C(OC)=C[C@]23CCCN2CCc2cc4c(cc2[C@H]13)OCO4 | -22.2% (active)
4 | CC[C@]12C=CCN3CC[C@@]4(c5ccc(OC)cc5N(C)[C@H]4[C@@](O)(C(=O)OC)[C@@H]1OC(=O)CCC[P+](C1CCCCC1)(C1CCCCC1)C1CCCCC1)[C@@H]32 | -33% (active)
5 | CC1=C2C(=C[C@@](C)(COP(=O)(Oc3ccccc3)Oc3ccccc3)[C@@H]2O)C(=O)[C@@](C)(O)C12CC2 | -25.2% (active)
6 | CCOP(=O)(CC(F)(F)C(F)(F)F)OCC | 82.2%
7 | CC(C)C[C@H](NC(=O)CNC(=O)C[C@H]1O[C@@H]2OC3(C)CC[C@H]4[C@H](C)CC[C@@H]([C@H]1C)[C@@]24OO3)B(O)O | 7.9% (active)
8 | C[C@H]1[C@@H](Oc2ccc(-c3cn(-c4ccnc5cc(Cl)ccc45)nn3)cc2)O[C@@H]2OC3(C)CC[C@H]4[C@H](C)CC[C@@H]1[C@@]24OO3 | 32.5%
9 | C[C@H]1[C@H](OC(=O)CCC(=O)N(CCCc2cn(-c3ccc([N+](=O)[O-])cc3)nn2)CCNc2ccnc3cc(Cl)ccc23)O[C@@H]2OC3(C)CC[C@H]4[C@H](C)CC[C@@H]1[C@@]24OO3 | 52.8%
10 | COc1cc2cc(C(=O)N3C[C@@H](CCl)c4c3cc(OC(=O)N3CCN(C)[C@@H]5CSSC[C@@H]53)c3ccccc43)[nH]c2c(OC)c1OC | -25.5% (active)
11 | COc1cc2cc(C(=O)N3C[C@@H](CCl)c4c3cc(OC(=O)N3CCN(C(=O)CCC(=O)N5CCN(C)CC5)[C@@H]5CSSC[C@@H]53)c3ccccc43)[nH]c2c(OC)c1OC | -15.6% (active)
12 | COC(=O)c1ccc(-n2cc(CCCN(CCNc3ccnc4cc(Cl)ccc34)C(=O)CCC(=O)O[C@@H]3O[C@@H]4OC5(C)CC[C@H]6[C@H](C)CC[C@@H]([C@H]3C)[C@@]46OO5)nn2)cc1 | 49.6%
13 | CC[C@]12C=CCN3CC[C@@]4(c5ccc(OC)cc5N(C)[C@H]4[C@@](O)(C(=O)OC)[C@@H]1OC(=O)CCC[P+](c1ccc(C)cc1)(c1ccc(C)cc1)c1ccc(C)cc1)[C@@H]32 | -60.3% (active)
14 | CC[C@]12C=CCN3CC[C@@]4(c5ccc(OC)cc5N(C)[C@H]4[C@@](O)(C(=O)OC)[C@@H]1OC(=O)CCCC[P+](c1ccc(C)cc1)(c1ccc(C)cc1)c1ccc(C)cc1)[C@@H]32 | -69.9% (active)
15 | CC1=C(CCC=NNC(N)=O)C2=C(C)C3(CC3)[C@@](C)(O)C(=O)C2=C1 | -24.5% (active)
16 | Cc1ccc2[nH]c(=S)n(-c3ccc(F)cc3)c(=O)c2c1 | 104%
17 | CC1=C(COCCOC(=O)c2ccc(S(=O)(=O)F)cc2)C2=C(C)C3(CC3)[C@@](C)(O)C(=O)C2=C1 | -12.9% (active)
18 | CC12CCC3(CCC(=O)NCCCNc4ccnc5cc(Cl)ccc45)[C@@](C)(OO[C@]3(C)O1)O2 | 11.4%
19 | COC(=O)CCn1c(-c2ccc(-n3cc(-c4ccc(O[C@H]5O[C@@H]6OC7(C)CC[C@H]8[C@H](C)CC[C@@H]([C@H]5C)[C@@]68OO7)cc4)nn3)cc2)nc2ccccc21 | 30.3%
20 | CC1=C(C=O)C2=C(C)C3(CC3)[C@@](C)(O)C(=O)C2=C1 | 36.3%
21 | C[C@H]1[C@@H](CC(=O)N[C@@H](Cc2coc3ccccc23)B(O)O)O[C@@H]2OC3(C)CC[C@H]4[C@H](C)CC[C@@H]1[C@@]24OO3 | -4.2% (active)
22 | COC(=O)C[C@](O)(CCC(C)C)C(=O)O[C@H]1C(OC)=C[C@@]23CCCN2CCc2cc4c(cc2[C@@H]13)OCO4 | -25.8% (active)
23 | C[C@H]1[C@H](OC(=O)CCC(=O)N(CCCc2cn(-c3ccc(C#N)cc3)nn2)CCNc2ccnc3cc(Cl)ccc23)O[C@@H]2OC3(C)CC[C@H]4[C@H](C)CC[C@@H]1[C@@]24OO3 | 43%

Tested on: NCI/ADR-RES ovarian
Assay: as above
Conditions: 10 µM

Row | Compound | growth
24 | COc1cc2cc(C(=O)N3C[C@@H](CCl)c4c3cc(OC(=O)N3CCN(C)[C@@H]5CSSC[C@H]53)c3ccccc43)[nH]c2c(OC)c1OC | -56.1% (active)
25 | CC1=C(CCC=O)C2=C(C)C3(CC3)[C@@](C)(O)C(=O)C2=C1 | -43.5% (active)
26 | COC(=O)C[C@](O)(CCC(C)C)C(=O)O[C@@H]1C(OC)=C[C@]23CCCN2CCc2cc4c(cc2[C@H]13)OCO4 | -29.7% (active)
27 | O=C(/C=C/c1ccc(Cl)cc1)c1nc2ccccc2n1Cc1ccc(F)cc1 | 7.75% (active)
28 | CC[C@]12C=CCN3CC[C@@]4(c5ccc(OC)cc5N(C)[C@H]4[C@@](O)(C(=O)OC)[C@@H]1OC(=O)CCC[P+](C1CCCCC1)(C1CCCCC1)C1CCCCC1)[C@@H]32 | 100%
29 | CC1=C2C(=C[C@@](C)(COP(=O)(Oc3ccccc3)Oc3ccccc3)[C@@H]2O)C(=O)[C@@](C)(O)C12CC2 | -75.5% (active)
30 | CC(=O)Oc1ccccc1C(=O)NC([Se])=NC1CCCCC1 | -16.4% (active)
31 | CCOP(=O)(CC(F)(F)C(F)(F)F)OCC | 14%
32 | CC(C)C[C@H](NC(=O)CNC(=O)C[C@H]1O[C@@H]2OC3(C)CC[C@H]4[C@H](C)CC[C@@H]([C@H]1C)[C@@]24OO3)B(O)O | 94.2%
33 | C[C@H]1[C@@H](Oc2ccc(-c3cn(-c4ccnc5cc(Cl)ccc45)nn3)cc2)O[C@@H]2OC3(C)CC[C@H]4[C@H](C)CC[C@@H]1[C@@]24OO3 | 19.6%
34 | C[C@H]1[C@H](OC(=O)CCC(=O)N(CCCc2cn(-c3ccc([N+](=O)[O-])cc3)nn2)CCNc2ccnc3cc(Cl)ccc23)O[C@@H]2OC3(C)CC[C@H]4[C@H](C)CC[C@@H]1[C@@]24OO3 | 30.6%
35 | COc1cc2cc(C(=O)N3C[C@@H](CCl)c4c3cc(OC(=O)N3CCN(C)[C@@H]5CSSC[C@@H]53)c3ccccc43)[nH]c2c(OC)c1OC | -22.2% (active)
36 | COc1cc2cc(C(=O)N3C[C@@H](CCl)c4c3cc(OC(=O)N3CCN(C(=O)CCC(=O)N5CCN(C)CC5)[C@@H]5CSSC[C@@H]53)c3ccccc43)[nH]c2c(OC)c1OC | -56.6% (active)
37 | COC(=O)c1ccc(-n2cc(CCCN(CCNc3ccnc4cc(Cl)ccc34)C(=O)CCC(=O)O[C@@H]3O[C@@H]4OC5(C)CC[C@H]6[C@H](C)CC[C@@H]([C@H]3C)[C@@]46OO5)nn2)cc1 | 11.4%
38 | O=C([Se]C1C=CCCC1)c1ccc(C(=O)[Se]C2C=CCCC2)s1 (configuration not stated) | -81.4% (active)
39 | O=C(/C=C/c1cccc(Br)c1)c1nc2ccccc2n1Cc1ccc(F)cc1 | 8.54% (active)
40 | CC[C@]12C=CCN3CC[C@@]4(c5ccc(OC)cc5N(C)[C@H]4[C@@](O)(C(=O)OC)[C@@H]1OC(=O)CCC[P+](c1ccc(C)cc1)(c1ccc(C)cc1)c1ccc(C)cc1)[C@@H]32 | 18.1%
41 | O=C(NC([Se])=NC1CCCCC1)c1ccccc1 | 23.3%
42 | O=C(/C=C/c1ccc(F)cc1)c1nc2ccccc2n1Cc1ccc(F)cc1 | -42.5% (active)
43 | O=C(/C=C/c1ccccc1)c1nc2ccccc2n1Cc1ccc(Br)cc1 | -37.4% (active)

Row | Compound | growth
44 | C=CC[Se]C(=O)c1cncc(C(=O)[Se]CC=C)c1 | -70.2% (active)
45 | COc1ccc(OC)c(/C=C/C(=O)c2nc3ccccc3n2Cc2ccc(F)cc2)c1 | -41.5% (active)
46 | O=C(/C=C/c1ccc(F)cc1)c1nc2ccccc2n1Cc1ccc(Br)cc1 | -59.8% (active)
47 | CC[C@]12C=CCN3CC[C@@]4(c5ccc(OC)cc5N(C)[C@H]4[C@@](O)(C(=O)OC)[C@@H]1OC(=O)CCCC[P+](c1ccc(C)cc1)(c1ccc(C)cc1)c1ccc(C)cc1)[C@@H]32 | 71.8%
48 | CC(C)N=C([Se])NC(=O)c1cccs1 | -27% (active)
49 | CC1=C(CCC=NNC(N)=O)C2=C(C)C3(CC3)[C@@](C)(O)C(=O)C2=C1 | -39.3% (active)
50 | Cc1ccc2[nH]c(=S)n(-c3ccc(F)cc3)c(=O)c2c1 | 103%
51 | C#CC[Se]C(=O)c1ccc2n[se]nc2c1 | 49.5%
52 | CC1=C(COCCOC(=O)c2ccc(S(=O)(=O)F)cc2)C2=C(C)C3(CC3)[C@@](C)(O)C(=O)C2=C1 | -43.2% (active)
53 | CC12CCC3(CCC(=O)NCCCNc4ccnc5cc(Cl)ccc45)[C@@](C)(OO[C@]3(C)O1)O2 | -14.7% (active)
54 | O=C(/C=C/c1ccc(Br)cc1)c1nc2ccccc2n1Cc1ccc(Br)cc1 | -38.2% (active)
55 | COC(=O)CCn1c(-c2ccc(-n3cc(-c4ccc(O[C@H]5O[C@@H]6OC7(C)CC[C@H]8[C@H](C)CC[C@@H]([C@H]5C)[C@@]68OO7)cc4)nn3)cc2)nc2ccccc21 | 16.2%
56 | CC1=C(C=O)C2=C(C)C3(CC3)[C@@](C)(O)C(=O)C2=C1 | 16%
57 | N#C[Se]CC(=O)Nc1cccc(C(F)(F)F)c1 | -60.8% (active)
58 | CCC[Se]C(=O)c1ccc(C(=O)[Se]CCC)s1 | -53.9% (active)
59 | C[C@H]1[C@@H](CC(=O)N[C@@H](Cc2coc3ccccc23)B(O)O)O[C@@H]2OC3(C)CC[C@H]4[C@H](C)CC[C@@H]1[C@@]24OO3 | 27.6%
60 | O=C(/C=C/c1ccco1)c1nc2ccccc2n1Cc1ccc(F)cc1 | 72.5%
61 | COC(=O)C[C@](O)(CCC(C)C)C(=O)O[C@H]1C(OC)=C[C@@]23CCCN2CCc2cc4c(cc2[C@@H]13)OCO4 | -2.69% (active)
62 | C[C@H]1[C@H](OC(=O)CCC(=O)N(CCCc2cn(-c3ccc(C#N)cc3)nn2)CCNc2ccnc3cc(Cl)ccc23)O[C@@H]2OC3(C)CC[C@H]4[C@H](C)CC[C@@H]1[C@@]24OO3 | 28.4%
